Experimental findings from PubChem BioAssay (NCI) are described below.

About 83,000 compounds went through this panel and 20% of them were active in at least one assay; those are over-represented in the sample as a whole.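 The endpoint reported here, percent growth, reads 100 for growth as untreated, 0 for no net growth and -100 for all cells dead.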 A number with no mark means an inactive call. Activity calls are given as the source filed them. How the source made its calls: active means growth percent below 10; inactive means the rest.

Some test systems named below: SK-MEL-2 melanoma; EKVX NSCLC; SN12C renal; UO-31 renal; TK-10 renal; ACHN renal; A498 renal; CCRF-CEM leukemia; MOLT-4 leukemia; SR leukemia; RPMI-8226 leukemia; OVCAR-8 ovarian; OVCAR-5 ovarian; OVCAR-4 ovarian; SK-OV-3 ovarian; IGROV1 ovarian; OVCAR-3 ovarian; HS 578T breast; NCI/ADR-RES ovarian; CAKI-1 renal.
Common to all, as to test: NCI-60 one-dose screen, 48 h (100 = growth as untreated, 0 = no growth, -100 = all killed)
Common to all, as to details: 10 µM unless noted

Consider `O=C(C[C@]1(O)C(=O)Nc2ccccc21)c1cccc(C(F)(F)F)c1`, for which the growth with SK-MEL-2 melanoma is 91.2%; in the assay with EKVX NSCLC, 99.5%; with SN12C renal, 80%; in the assay on UO-31 renal, 58.1%; in the assay with TK-10 renal, 138%; with ACHN renal, 88.2%. Besides, the growth is 99.8% in the assay on A498 renal; 97% with CCRF-CEM leukemia; 96% in the assay with MOLT-4 leukemia; 96.7% with SR leukemia; 88.7% with RPMI-8226 leukemia; 95.1% in the assay with OVCAR-8 ovarian. Also, the growth with OVCAR-5 ovarian was 81.4%; in the assay with OVCAR-4 ovarian, 91.3%; in the assay on SK-OV-3 ovarian, 75.8%; in the assay on IGROV1 ovarian, 67.6%; in the assay on OVCAR-3 ovarian, 77.9%; in the assay with HS 578T breast, 90.3%. Besides, the growth in the assay with NCI/ADR-RES ovarian was 94.7%.

On to `COc1ccc2c(c1)N(CCO)C1=C(C(=O)OC1)C2c1cccc(F)c1` (stereo unspecified), for which the growth is 31.3% in the assay with SK-MEL-2 melanoma; 38.9% in the assay with EKVX NSCLC; 45.2% with SN12C renal; 46.3% in the assay with UO-31 renal; 61.2% in the assay on TK-10 renal; 27.6% in the assay on ACHN renal. For the same compound, the growth in the assay on A498 renal was -4.39% (active); in the assay on CCRF-CEM leukemia, 9.38% (active); with MOLT-4 leukemia, 16.3%; in the assay on SR leukemia, 16%; in the assay with RPMI-8226 leukemia, 21.3%; with OVCAR-8 ovarian it was 11%. Further, the growth in the assay with OVCAR-5 ovarian was 44.6%; in the assay on OVCAR-4 ovarian it was 51.5%; in the assay with SK-OV-3 ovarian, 23.2%; in the assay with IGROV1 ovarian, 34.5%; in the assay with OVCAR-3 ovarian it was -16.7% (active); in the assay on HS 578T breast it was 34.2%. In addition, the growth in the assay with NCI/ADR-RES ovarian was 15.6%.

Regarding `O=C(N/N=C/c1ccc(Cl)cc1)c1[nH]c2ccc(Cl)cc2c1-c1ccccc1`, the growth was -9.34% (active) in the assay on SK-MEL-2 melanoma; 40.7% in the assay on EKVX NSCLC; 28.1% in the assay on SN12C renal; 24.7% with UO-31 renal; 51.8% in the assay with TK-10 renal; 28.4% in the assay with ACHN renal. Also, the growth was 36.2% in the assay on A498 renal; 19.3% with CCRF-CEM leukemia; 33.7% in the assay with MOLT-4 leukemia; 52.2% in the assay on SR leukemia; -3.56% (active) with RPMI-8226 leukemia; 28.8% with OVCAR-8 ovarian. Further, the growth in the assay with OVCAR-5 ovarian was 51.5%; with OVCAR-4 ovarian it was 41.4%; in the assay on SK-OV-3 ovarian, -1.75% (active); with IGROV1 ovarian, 17.3%; in the assay on OVCAR-3 ovarian, -13.4% (active); with HS 578T breast it was 82%. In addition, the growth in the assay with NCI/ADR-RES ovarian was 1.79% (active).

For the compound `COc1ccc2[nH]c(C(=O)N3CCN(C(=O)OCc4ccc5c(Cl)cc(Cl)c(O)c5n4)CC3)cc2c1`, the growth is -77.2% (active) with SK-MEL-2 melanoma; -76.6% (active) in the assay on EKVX NSCLC; -83.8% (active) in the assay with SN12C renal; -100% (active) in the assay with UO-31 renal; -99.2% (active) in the assay on TK-10 renal; -100% (active) in the assay with ACHN renal. Also, the growth was -13.8% (active) in the assay on A498 renal; -9.25% (active) in the assay with CCRF-CEM leukemia; -6.74% (active) in the assay on MOLT-4 leukemia; 2.29% (active) in the assay with SR leukemia; -27.9% (active) with RPMI-8226 leukemia; -64.1% (active) in the assay with OVCAR-8 ovarian. Besides, the growth with OVCAR-5 ovarian was -88.7% (active); with OVCAR-4 ovarian, -69.5% (active); with SK-OV-3 ovarian, 44.7%; in the assay with IGROV1 ovarian, -96.4% (active); with OVCAR-3 ovarian it was -97.3% (active); with HS 578T breast, -15.1% (active). Further, the growth in the assay on NCI/ADR-RES ovarian was -2.44% (active).

As for `CC/C(=C(/c1ccc(Cl)cc1)c1ccc(OCCN2CCCCC2)cc1)c1ccc(OC)cc1`, the growth in the assay with SK-MEL-2 melanoma was 90.6%; with EKVX NSCLC, 58.5%; in the assay with SN12C renal it was 74.8%; in the assay on UO-31 renal, 66.2%; in the assay on TK-10 renal, 80.7%; with ACHN renal, 81.2%. Moreover, the growth in the assay on A498 renal was 118%; with CCRF-CEM leukemia it was 28.8%; in the assay with MOLT-4 leukemia, 25.8%; in the assay on SR leukemia it was -22.2% (active); in the assay on RPMI-8226 leukemia, -10.5% (active); with OVCAR-8 ovarian, 65.9%. In addition, the growth in the assay on OVCAR-5 ovarian is 65.4%; in the assay on OVCAR-4 ovarian, 69.3%; in the assay on SK-OV-3 ovarian, 94.9%; with IGROV1 ovarian, 80.5%; in the assay on OVCAR-3 ovarian it was 66.4%; with HS 578T breast it was 85.3%. The growth in the assay with NCI/ADR-RES ovarian was 71.8%.

As for `COc1ccccc1NC(=O)N=Nc1c(O)[nH]c2ccccc12`, the growth with SK-MEL-2 melanoma was 100%; in the assay on EKVX NSCLC it was 83.9%; in the assay with SN12C renal, 93.5%; with UO-31 renal it was 58.7%; in the assay with TK-10 renal, 118%; in the assay with ACHN renal, 93%. Also, the growth in the assay on CAKI-1 renal is 73.3%; in the assay with A498 renal, 90.7%; in the assay on CCRF-CEM leukemia it was 89.9%; in the assay with RPMI-8226 leukemia, 84.8%; in the assay with OVCAR-8 ovarian it was 92.9%; in the assay on OVCAR-5 ovarian, 86.7%. Moreover, the growth with OVCAR-4 ovarian was 105%; in the assay on SK-OV-3 ovarian, 97.8%; with IGROV1 ovarian, 82%; with OVCAR-3 ovarian, 107%; in the assay on HS 578T breast it was 87.8%; in the assay with NCI/ADR-RES ovarian it was 94.1%.

For the compound `CC1=NC2=Nn3c(c4cnn(-c5ccccc5)c4n/c3=N\N)NN2C(c2ccccc2)=C1`, the growth with SK-MEL-2 melanoma is 101%; with EKVX NSCLC, 80.7%; in the assay with SN12C renal, -63.4% (active); with UO-31 renal, 70.3%; in the assay with TK-10 renal, 109%; in the assay on ACHN renal, 85.8%. The growth was 91% in the assay on A498 renal; 101% in the assay on CCRF-CEM leukemia; 103% in the assay on MOLT-4 leukemia; 99.6% with SR leukemia; 98.3% in the assay with RPMI-8226 leukemia; 101% in the assay with OVCAR-8 ovarian. Besides, the growth in the assay on OVCAR-5 ovarian is 90%; in the assay on OVCAR-4 ovarian it was 94.7%; in the assay on SK-OV-3 ovarian it was 98%; in the assay on IGROV1 ovarian, 61.8%; in the assay with OVCAR-3 ovarian, 90.2%; with HS 578T breast, 80.5%. Besides, the growth with NCI/ADR-RES ovarian was 97.5%.

On to `Cc1cc(C)c2c(c1)N(C)c1ncnc(-n3cnc4cc(C)ccc43)c1CC2C` (stereo unspecified), for which the growth in the assay with SK-MEL-2 melanoma was 16.7%; with EKVX NSCLC, 39%; with SN12C renal it was 43.1%; with UO-31 renal it was 33.1%; in the assay with TK-10 renal, 40%; in the assay on ACHN renal it was 49.6%. For the same compound, the growth was 6.61% (active) with A498 renal; 0.648% (active) in the assay on CCRF-CEM leukemia; 12.7% in the assay with MOLT-4 leukemia; 9.87% (active) in the assay with RPMI-8226 leukemia; 17.1% with OVCAR-8 ovarian; 76.6% with OVCAR-5 ovarian. Also, the growth is 61.5% in the assay with OVCAR-4 ovarian; 3.2% (active) in the assay on SK-OV-3 ovarian; 44.7% in the assay with IGROV1 ovarian; 8.19% (active) in the assay on OVCAR-3 ovarian; 14.6% in the assay with NCI/ADR-RES ovarian.

In the case of `O=C1Nc2ccc(C(=O)O)cc2/C1=N/c1nnc(Sc2ccccc2)s1`, the growth with SK-MEL-2 melanoma is 112%; in the assay with EKVX NSCLC it was 104%; in the assay on SN12C renal it was 96.9%; in the assay with UO-31 renal it was 84.3%; in the assay with TK-10 renal, 106%; in the assay with ACHN renal, 98.4%. Further, the growth in the assay with CAKI-1 renal was 85.9%; with A498 renal, 86.8%; with CCRF-CEM leukemia it was 99.7%; with RPMI-8226 leukemia, 99.1%; in the assay with OVCAR-8 ovarian, 98.8%; in the assay with OVCAR-4 ovarian, 111%. Also, the growth with SK-OV-3 ovarian is 109%; in the assay on IGROV1 ovarian, 99.7%; in the assay with OVCAR-3 ovarian it was 105%; in the assay with HS 578T breast, 96.8%; with NCI/ADR-RES ovarian it was 110%.
